Several values for one entry are separate records, joined by “and”; a condition that tells them apart may be missing. Equal entries are not always repeated. A number with no mark means an inactive call. Records with an inconclusive call do not appear. Where a call stands in place of a potency, no number is given. Activity calls are given as the source filed them. Calls follow the shape of the full dose curve.

Chain of Acetylcholinesterase (Homo sapiens) (P22303 whole entry, looked up): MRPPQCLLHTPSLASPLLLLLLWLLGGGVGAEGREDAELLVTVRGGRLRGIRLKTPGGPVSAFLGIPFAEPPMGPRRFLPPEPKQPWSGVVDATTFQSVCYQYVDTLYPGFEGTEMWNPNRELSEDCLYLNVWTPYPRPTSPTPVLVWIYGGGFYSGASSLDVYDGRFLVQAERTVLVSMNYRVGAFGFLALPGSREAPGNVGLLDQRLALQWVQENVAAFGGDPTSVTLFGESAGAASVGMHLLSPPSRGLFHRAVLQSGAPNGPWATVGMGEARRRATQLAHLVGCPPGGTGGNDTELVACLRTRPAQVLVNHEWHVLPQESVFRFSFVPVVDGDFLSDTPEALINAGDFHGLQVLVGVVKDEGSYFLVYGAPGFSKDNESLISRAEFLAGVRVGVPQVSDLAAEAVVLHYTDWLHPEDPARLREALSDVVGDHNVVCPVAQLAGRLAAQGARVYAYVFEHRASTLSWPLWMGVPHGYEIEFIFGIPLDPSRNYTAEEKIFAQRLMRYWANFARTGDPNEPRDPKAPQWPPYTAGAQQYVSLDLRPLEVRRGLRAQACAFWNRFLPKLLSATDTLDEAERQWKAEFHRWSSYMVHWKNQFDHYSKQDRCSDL

The first test addresses Acetylcholinesterase (Homo sapiens) (UniProt P22303). Description: Acetylcholinesterase (AChE) small molecule antagonists: fluorescence cell-based qHTS assay (AID 1347398). Also: nearly all actives have a fitted effect of over 50% in size. Also: potency is read from the fitted curve at half-maximal effect. The note with it: SH-SY5Y cells; Potency: AChE activity; outcome: AChE activity; series mostly up to 115 µM. The gist of the method: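 Cellular AChE inhibition: SH-SY5Y cells treated with test chemical for 30 min at 37 C, then acetylthiocholine hydrolysis followed over 40 min at room temperature via thiocholine-reactive Thiolite Green fluorescence (490/520 nm).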
Turning to `CCOc1ccc(OCC)c(Cl)c1`, the Potency entry was “inactive”.

With `CN(C)CCCOC1(Cc2ccccc2)CCCCCC1`, the Potency result is “inactive”.

As to `COC(=O)C(C)O` (stereo not given), the Potency result was “inactive”.

Consider `CC(C)C(C)(C)C(C)(C)C(C)(C)S`, for which the Potency result is “inactive”.

On to `O=C1Nc2ccccc2C1(c1ccc(O)cc1)c1ccc(O)cc1`, for which the Potency result was “inactive”.

With `CCCCCC(=O)OCCc1ccccc1`, the Potency result was “inactive”.

For the compound `Nc1ccc(/C=C/c2ccc(N)cc2S(=O)(=O)O)c(S(=O)(=O)O)c1`, the activity change, negative = inhibition was 2.35% [at 0.439 µM].

Turning to `O=C1NC2NC(=O)NC2N1` (stereo not given), the Potency entry was “inactive”.

Take `CCCCCCC(O)CCOC(C)=O` (stereo not given): the Potency entry was “inactive”.

Consider `Cc1cnc(NC(=O)C2=C(O)c3ccccc3S(=O)(=O)N2C)s1`, for which the Potency result was “inactive”.

For `NNc1nc(-c2ccccc2)cs1`, the Potency result is “inactive”.

As for `C/C(C=O)=C\c1ccccc1`, the Potency entry is “inactive”.

Take `CC12CCC(C1)C(C)(C)C2O` (stereo not given): the Potency result was “inactive”.

Regarding `O=Cc1c2ccccc2c(Cl)c2ccccc12`, the Potency entry was “inactive”.

`CCCCc1nc(Cl)c(CO)n1Cc1ccc(-c2ccccc2-c2nn[nH]n2)cc1`: the Potency entry was “inactive”.

Turning to `C/C=C/C(=O)OCC(C)C`, the Potency result was “inactive”.

With `C#CCN[C@@H]1CCc2ccccc21`, the compound was called inactive.

In the case of `CC#C[C@]1(O)CC[C@H]2[C@@H]3CCC4=CC(=O)CCC4=C3[C@@H](c3ccc(N(C)C)cc3)C[C@@]21C`, the Potency entry was “inactive”.

In the case of `CC(CC(=O)O)CC(C)(C)C` (stereo not given), the Potency result is “inactive”.

As for `CC(=O)O[Si](C)(OC(C)=O)OC(C)=O`, the Potency entry was “inactive”.

For `C[Si](C)O[Si](C)C`, the Potency entry is “inactive”.

`CCCCCCCCCCCCCC[N+](C)(C)Cc1ccccc1`: the Potency is 36.2 µM (active) and 30.9 µM (active) and 15.8 mM (active).

Regarding `Clc1ccc2c(Cl)ccnc2c1`, the Potency result was “inactive”.

As to `COC(=O)c1sccc1S(N)(=O)=O`, the Potency entry was “inactive”.

Take `CN(C)CCCNCCC#N`: the Potency entry is “inactive”.

Take `COc1ccc([C@@H]2CC(=O)c3c(O)cc(O[C@@H]4O[C@H](CO[C@@H]5O[C@@H](C)[C@H](O)[C@@H](O)[C@H]5O)[C@@H](O)[C@H](O)[C@H]4O)cc3O2)cc1OC`: the Potency result is “inactive”.

Consider `CCCCCC(=O)OCC`, for which the Potency result was “inactive”.

In the case of `Cc1c2ccccc2c(C)c2c1ccc1ccccc12`, the Potency entry is “inactive”.

Consider `O=C(COCCOCCOCC(=O)Nc1c(I)cc(I)c(C(=O)O)c1I)Nc1c(I)cc(I)c(C(=O)O)c1I`, for which the Potency result is “inactive”.

`CCOC(=O)C(C)Oc1ccc(Oc2cnc3cc(Cl)ccc3n2)cc1` (stereo not given): the Potency entry is “inactive”.

Take `OB(O)O`: the Potency entry was “inactive”.

On to `O=C(Cn1ccnc1[N+](=O)[O-])NCc1ccccc1`, for which the Potency entry was “inactive”.

Take `Clc1nc2ccccc2s1`: the Potency entry was “inactive”.

On to `Cc1cc2c(s1)Nc1ccccc1N=C2N1CCN(C)CC1`, for which the Potency result is “inactive”.

As to `CCCCCCOC(=O)CCCCCCCC(=O)OCCCCCC`, the Potency result is “inactive”.

Regarding `O=C(/C=C/c1ccc(O)c(O)c1)O[C@@H](C(=O)O)[C@@H](OC(=O)/C=C/c1ccc(O)c(O)c1)C(=O)O`, the Potency entry is “inactive”.

`CCN(O)CC`: the Potency entry was “inactive”.

On to `CN(C/C=C/C#CC(C)(C)C)Cc1cccc2ccccc12`, for which the Potency entry was “inactive”.

`Cc1cc(NC(=O)C(=O)O)cc(C)c1Oc1ccc(O)c2c1CCC2`: the Potency entry is “inactive”.

Consider `CCOC(N)=O`, for which the Potency entry was “inactive”.

Another test shares this target. Description: Acetylcholinesterase (AChE) small molecule antagonists: enzyme-based qHTS assay with human liver microsomes (AID 1347399). Also: nearly all actives have a fitted effect of over 60% in size. The note with it: Potency: qHTS inhibition; outcome: qHTS inhibition; series mostly up to 115 µM. In short, it runs like this: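 Recombinant human AChE (50 mU/mL in the enzyme mix) and human liver microsomes (0.25 mg/mL final) were preincubated with compound and NADPH (0.25 mg/mL final) for 30 min at 37 C. Acetylthiocholine/DTNB was then added; thiocholine was read colorimetrically after 10 min at room temperature.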
On to `CCOc1ccc(OCC)c(Cl)c1`, for which the Potency entry was “inactive”.

`CN(C)CCCOC1(Cc2ccccc2)CCCCCC1`: the Potency entry was “inactive”.

On to `COC(=O)C(C)O` (stereo not given), for which the Potency entry was “inactive”.

Turning to `CC(C)C(C)(C)C(C)(C)C(C)(C)S`, the Potency entry is “inactive”.

With `O=C1Nc2ccccc2C1(c1ccc(O)cc1)c1ccc(O)cc1`, the Potency result was “inactive”.

For the compound `CCCCCC(=O)OCCc1ccccc1`, the Potency entry is “inactive”.

`Nc1ccc(/C=C/c2ccc(N)cc2S(=O)(=O)O)c(S(=O)(=O)O)c1`: the activity change, negative = inhibition was -0.084% [at 0.435 µM].

As to `O=C1NC2NC(=O)NC2N1` (stereo not given), the Potency entry was “inactive”.

In the case of `CCCCCCC(O)CCOC(C)=O` (stereo not given), the Potency entry was “inactive”.

As to `Cc1cnc(NC(=O)C2=C(O)c3ccccc3S(=O)(=O)N2C)s1`, the Potency result was “inactive”.

Regarding `NNc1nc(-c2ccccc2)cs1`, the Potency entry was “inactive”.

Take `C/C(C=O)=C\c1ccccc1`: the Potency entry was “inactive”.

On to `CC12CCC(C1)C(C)(C)C2O` (stereo not given), for which the Potency result was “inactive”.

In the case of `O=Cc1c2ccccc2c(Cl)c2ccccc12`, the Potency result is “inactive”.

With `CCCCc1nc(Cl)c(CO)n1Cc1ccc(-c2ccccc2-c2nn[nH]n2)cc1`, the Potency result was “inactive”.

In the case of `C/C=C/C(=O)OCC(C)C`, the Potency result is “inactive”.

Take `C#CCN[C@@H]1CCc2ccccc21`: the call was inactive.

For `CC#C[C@]1(O)CC[C@H]2[C@@H]3CCC4=CC(=O)CCC4=C3[C@@H](c3ccc(N(C)C)cc3)C[C@@]21C`, the Potency result is “inactive”.

Turning to `CC(CC(=O)O)CC(C)(C)C` (stereo not given), the Potency result was “inactive”.

Take `CC(=O)O[Si](C)(OC(C)=O)OC(C)=O`: the Potency result was “inactive”.

Consider `C[Si](C)O[Si](C)C`, for which the Potency entry is “inactive”.

Regarding `CCCCCCCCCCCCCC[N+](C)(C)Cc1ccccc1`, the Potency result was “inactive”.

For `Clc1ccc2c(Cl)ccnc2c1`, the Potency entry is “inactive”.

For `COC(=O)c1sccc1S(N)(=O)=O`, the Potency entry is “inactive”.

As to `CN(C)CCCNCCC#N`, the Potency result is “inactive”.

For `COc1ccc([C@@H]2CC(=O)c3c(O)cc(O[C@@H]4O[C@H](CO[C@@H]5O[C@@H](C)[C@H](O)[C@@H](O)[C@H]5O)[C@@H](O)[C@H](O)[C@H]4O)cc3O2)cc1OC`, the Potency result is “inactive”.

`CCCCCC(=O)OCC`: the Potency result is “inactive”.

`Cc1c2ccccc2c(C)c2c1ccc1ccccc12`: the Potency entry was “inactive”.

As to `O=C(COCCOCCOCC(=O)Nc1c(I)cc(I)c(C(=O)O)c1I)Nc1c(I)cc(I)c(C(=O)O)c1I`, the Potency entry is “inactive”.

`CCOC(=O)C(C)Oc1ccc(Oc2cnc3cc(Cl)ccc3n2)cc1` (stereo not given): the Potency entry is “inactive”.

Take `OB(O)O`: the Potency entry is “inactive”.

As to `O=C(Cn1ccnc1[N+](=O)[O-])NCc1ccccc1`, the Potency result was “inactive”.

Take `Clc1nc2ccccc2s1`: the Potency result was “inactive”.

Take `Cc1cc2c(s1)Nc1ccccc1N=C2N1CCN(C)CC1`: the Potency entry is “inactive”.

Consider `CCCCCCOC(=O)CCCCCCCC(=O)OCCCCCC`, for which the Potency result is “inactive”.

`O=C(/C=C/c1ccc(O)c(O)c1)O[C@@H](C(=O)O)[C@@H](OC(=O)/C=C/c1ccc(O)c(O)c1)C(=O)O`: the Potency entry is “inactive”.

As for `CCN(O)CC`, the Potency entry was “inactive”.

With `CN(C/C=C/C#CC(C)(C)C)Cc1cccc2ccccc12`, the Potency result is “inactive”.

Regarding `Cc1cc(NC(=O)C(=O)O)cc(C)c1Oc1ccc(O)c2c1CCC2`, the Potency result is “inactive”.

For the compound `CCOC(N)=O`, the Potency entry was “inactive”.

These data come from PubChem BioAssay (Tox21).
